Laboratory results taken from ChEMBL document CHEMBL1157539, “Thousands of chemical starting points for antimalarial lead identification” (Nature, 2010).
In all, about 13,000 compounds were measured (“IFI”: median about 4, highest 2% from about 17 on). Shown is part of a subset that was picked to be rich in the highest values.

Assay: GSK_TCMDC: Inhibition Frequency Index (IFI). The number of non-kinase HTS assays where a compound showed > 50 % inhibition, expressed as a percentage of the number of such assays in which the compound was tested
Assay type: functional

| Compound | IFI [%] |
| --- | --- |
| NC1=NC2(CCCCC2)N(OCCCCCCC2CCCCC2)C(N)=N1 | 27.6 |
| Clc1ccc(OCCC2CCN(CCCCCCCN3CCC(CCOc4ccc(Cl)c(Cl)c4)CC3)CC2)cc1Cl | 18.6 |
| O=C(Nc1cc(F)cc(F)c1)N[C@H]1CCN(CCCCCNC(=O)C2CC2c2ccc(Cl)c(Cl)c2)C1 (stereo not given in full) | 13.6 |
| CC1CC1C(=O)NC1CCN(CC2(c3ccccc3)CCCCC2)CC1 (stereo not given) | 6.38 |
| COc1cc2s/c(=N\C(=O)c3cccc([N+](=O)[O-])c3)n(C)c2cc1OC | 1.72 |
| CCn1c(-c2nonc2N)nc2c(-c3cccc(NC(=O)Nc4cccc(Cl)c4)c3)ncc(OCCCN)c21 | 17.6 |
| O=C(Nc1ccc(F)c(C(F)(F)F)c1)N[C@H]1CCN(CCCCCNC(=O)C2CC2c2ccc(Cl)c(Cl)c2)C1 (stereo not given in full) | 15.9 |
| ON=C1c2cc(OCCN3CCCCC3)c(Cl)cc2-c2cc(Cl)c(OCCN3CCCCC3)cc21 | 9.42 |
| CCn1c(-c2nonc2N)nc2c(-c3cccc(NC(=O)NCc4ccccc4)c3)ncc(OCCCN)c21 | 12.9 |
| CC(C)CNCc1ccc(-c2cccc(CNc3ccc4ncccc4c3)c2)cc1 | 8.51 |
| Cc1ccc2[nH]c3c(NCCN(C)C)ncnc3c2c1 | 0 |
| Cc1cccc2nc(-c3ccc(-c4ccc(CN5CCCC(N)C5)cc4)cc3)[nH]c12 (stereo not given) | 4.23 |
| CCOC(=O)c1ccc(NC(=O)Nc2ccc(-c3cccc(-c4nc5cc(F)ccc5[nH]4)c3)cc2)cc1 | 4.95 |
| COc1ccc(Cn2c(Nc3cccc(C(F)(F)F)c3)nc3cc(C(=O)NCCCN(C)C)ccc32)cc1Cl | 2.14 |
| CCCCN(CCCC)/C(=N/C(=N)NCc1ccc(Cl)c(Cl)c1)NCCCCCCN/C(=N\C(=N)NCc1ccc(Cl)c(Cl)c1)N(CCCC)CCCC | 22.9 |
| NCCCOc1cnc(-c2ccccc2)c2nc(-c3nonc3N)n(CCc3ccccc3)c12 | 18.8 |
| CC(CN(C)C)C(=O)Nc1cccc(-c2ccc(-c3nc4cc(C(F)(F)F)ccc4[nH]3)cc2)c1 (stereo not given) | 6.31 |
| O=C(NCCc1ccccc1)N(Cc1ccccc1-c1ccc(CNCCc2ccccc2)cc1)C1CCN(Cc2ccccc2)CC1 | 7.86 |
| CC(C)(C)c1ccc(CN2CCC(CNC(=O)c3cc(-c4cccc(Cl)c4)cs3)C2)cc1 (stereo not given) | 12.2 |
| Cc1cc2cc(-c3ccc(CN)cc3)ccc2nc1N | 3.88 |

| Compound | IFI [%] |
| --- | --- |
| CC(C)COc1ccc(Cl)cc1Cc1nc(-c2nc3ccc(CN4CCCC4)cc3[nH]2)co1 | 16.1 |
| COc1cc(NCCCNCc2cn(S(=O)(=O)c3ccccc3)c3ccccc23)nc2ccccc12 | 8.96 |
| FC(F)(F)c1ccc2[nH]c(-c3ccc(-c4cccc(CNCc5ccccc5)c4)cc3)nc2c1 | 12.5 |
| CCCCCCCNCc1c(O)ccc2c(CNCCCCCCC)c(O)ccc12 | 13.6 |
| CCOC(=O)c1cccc(NC(=O)Nc2cccc(-c3ncc(OCCCN)c4c3nc(-c3nonc3N)n4CC)c2)c1 | 16.5 |
| CCn1c(C(C)C)cc2c3c(N)nc(N)nc3ccc21 | 2.88 |
| O=C(Nc1ccc(C(=O)Nc2cccc(C3=NCCN3)c2)cc1)Nc1ccc(C2=NCCN2)cc1 | 3.57 |
| N#Cc1cc(C(=O)c2cc(Cl)ccc2O)cn(-c2cccc(C(F)(F)F)c2)c1=O | 7.44 |
| CCOC(=O)c1c(-c2ccccc2)nc2c(sc3ccccc32)c1O | 1.48 |
| COc1ccc(CCN(C)CCCN2CCC(NC(=O)c3cccc4c(=O)c5ccccc5sc34)CC2)cc1OC | 21.9 |
| FC(F)(F)COc1ccc2ccccc2c1CCNCCCCNCCc1c(OCC(F)(F)F)ccc2ccccc12 | 23.4 |
| CN(C)Cc1cccc(-c2ccc3ccnc(N)c3c2)c1 | 4.42 |
| CC(C)C1=C[C@H]2C[C@]3(C4OCCO4)[C@@H]4CC[C@@H](C)[C@H]4C[C@@]2(COCc2cccc(C#N)c2)[C@]13C(=O)OC(c1ccccc1)c1ccccc1 | 2.33 |
| CCCCCCOc1ccc(C(=O)NCCCC2CCCN(CCCCCNC(=O)C=Cc3ccc(Cl)c(Cl)c3)C2)cc1 (stereo not given) | 6.87 |
| CCCCC(NCC)c1ccc(OCCOc2ccc(C(CCCC)NCC)cc2)cc1 (stereo not given) | 8.82 |
| O=C(Nc1cccc(C(F)(F)F)c1)Nc1ccc2nonc2c1 | 22.5 |
| O=C(NC1CCN(Cc2cccc(C(F)(F)F)c2)CC1)c1ccc(-c2cccc(C(F)(F)F)c2)s1 | 12.7 |
| CCCc1cc(=O)[nH]c(-n2nc(C)cc2NC(=O)CC(c2ccccc2)c2ccccc2)n1 | 12.2 |
| Nc1cccc(CNCc2cccc(-c3ccc(-c4nc5ccccc5[nH]4)cc3)c2)c1 | 3.81 |
| CC(C)C(C(=O)Nc1ccc2c(c1)OCO2)c1ccc(Cl)cc1 (stereo not given) | 9.18 |

| Compound | IFI [%] |
| --- | --- |
| CCn1cc(-c2nc(-c3cc(OC)cc(OC)c3)no2)c(=O)c2ccccc21 | 4.35 |
| CCCCCCCn1c(=N)n(CC(O)c2ccc(Cl)c(Cl)c2)c2ccccc21 (stereo not given) | 17.6 |
| Cc1c(Cn2nc(Cl)c(N3CCNCC3)cc2=O)cccc1NC(=O)Nc1ccc(-c2ccccc2)cc1 | 10.8 |
| CCCCCCOc1ccc2ccccc2c1CNCCCCCCNCc1c(OCCCCCC)ccc2ccccc12 | 22.8 |
| OCCN1CCN(Cc2ccc(-c3cccc(-c4nc5cc(F)ccc5[nH]4)c3)cc2)CC1 | 3.92 |
| C=CCN(C(=O)c1ccc(Cl)c([N+](=O)[O-])c1)c1nc(-c2ccccc2)cs1 | 3.39 |
| Cc1cc(OCC2CCN(c3ncc(C(=O)NC4CC4)cc3Cl)CC2)ccc1F | 9.8 |
| FC(F)(F)COc1ccc(CCNCCCCNCCc2ccc(OCC(F)(F)F)c3ccccc23)c2ccccc12 | 20.3 |
| CCOc1cc(C(=O)NC2CCN(Cc3ccccc3)C2)ccc1-c1nc2cc(Cl)ccc2[nH]1 (stereo not given) | 2.14 |
| CN1CCc2cc(NS(=O)(=O)c3ccc(-c4ccc(Cl)cc4)cc3)c(OCCCN3CCCCC3)cc2CC1 | 18.6 |
| CCCc1ccc(S(=O)(=O)Nc2ccc3c(c2)CCC3)cc1 | 2.26 |
| COc1cc2nc(N3CCC(CNCc4ccc(-c5ccc(C(F)(F)F)cc5)cc4)CC3)nc(N)c2cc1OC | 17.1 |
| O=[N+]([O-])c1ccc(C=NNc2nc3ccccc3[nH]2)cc1 | 0 |
| Cc1cccc2nc(-c3ccc(-c4ccc(NC(=O)C5CCN(C)CC5)cc4)cc3)[nH]c12 | 4.24 |
| O=c1[nH]ccc2nc(N[C@@H]3CCCNC3)nc(Nc3ccc(S(=O)(=O)N4CCOCC4)cc3)c12 | 0 |
| Fc1ccccc1C=NNc1ccnc2cc(Cl)ccc12 | 1.48 |
| Cc1ccccc1CCNC(=O)c1ccc(N2CCN(c3ccncc3)CC2)nc1 | 2.08 |
| Cc1noc(C)c1-c1ccc2c(Nc3ccc([N+](=O)[O-])cc3)c(C(N)=O)cnc2c1 | 1.63 |
| Cc1cccc2nc(-c3ccc(-c4cccc(CNCCCNS(C)(=O)=O)c4)s3)[nH]c12 | 3.96 |
| CS(=O)(=O)c1ccc2[nH]c(-c3cc(-c4cccc(F)c4)cnc3N)nc2c1 | 6.45 |
